The supplement of paper PMC11417369
± gives the standard deviation of the averaged measurements. The full ranking holds about 25,000 sequences; the median of “ln(normalized median fluorescence intensity)” is about 10, and the highest 2% start at about 12. Many of the other results were omitted from the sample, so the highest values are more common in it than they were.

These sequences were tested on PfAP2-G AP2 domain (GST-tagged) (assay: gcPBM binding intensity (ln(normalized median fluorescence intensity)); higher = stronger DNA binding).
How it was run: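 The highest Masliner-normalised natural-log median intensity across replicate spots of either probe orientation is reported as binding intensity. GST-tagged P. falciparum DNA-binding domains expressed in E. coli were applied for 1 h to an Agilent 4 × 180k array of primer-extended double-stranded 36-bp intergenic genomic probes plus negative controls, and bound protein was detected with Alexa488 anti-GST antibody and scanned at 488 nm.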

Sequence	gcPBM binding intensity (ln)
CATAAATACTATATATGTACGTAATTTTTAAAACAT [XGTACX_site7710]	11.6 ± 0.83
GAATTAAAATAATACGTACACACATGTATAATACAT [CACACA_site1004]	11.7 ± 1.2
AAAATTATATATTATAGTACATAAAATTTTGATATA [XGTACX_site994]	10.9 ± 0.56
AACAGATAAAAGGGTACACACATATATACCTGTACA [CACACA_site4285]	11.7 ± 0.99
TTCTATATTATATATGCATGTGTTATTCTTATTTTC [TGCATGCA_site92]	9.87 ± 0.057
AAATAATATATATACACACACACATATATATATACA [CACACA_site554]	10.03 ± 0.028
TATTTGTTTTTATATAGTACATAAATATATATATAT [XGTACX_site7834]	10.9 ± 0.61
TTTTTTTTTTTTGTGCGTACATACCATTTTAATAAT [XGTACX_site2760]	11.6 ± 0.92
AAACAAAAGGAAAACATATATATATTAAATGTATAT [CACACA_negctrl_site1663]	9.64 ± 0.33
CACAAATATACAAATACACACAAATATACACATATA [CACACA_site7176]	10.2 ± 0.085
ATGTAGGTTAATTATTGTACGTAGGGGGTGTATATT [XGTACX_site3973]	11.8 ± 1.2
CCCCCCCACAGACACACACACATACATACCACATAT [CACACA_site2306]	11.8 ± 0.76
TGATCTTTACACATATTATATATATATAAAAAAAAA [XGTACX_negctrl_site360]	9.99 ± 0.26
GTTCCATATATTACATGTACATATTTTTACATTTAA [XGTACX_site660]	11.2 ± 0.72
TATAAATAAATGTGTACACACATTAAAATCAAACGT [CACACA_site2340]	11.7 ± 0.96
TTATACATAAATTTTGTACACACAAAAAAAAAAAAG [CACACA_site8374]	11.2 ± 0.87
TGAGTTCAACAAAGACGTACAAAACCAAAAATATAA [XGTACX_site8931]	11.6 ± 0.93
CAGGGCAGGGGGAAGGGTACACATAAAAGAAAATAA [XGTACX_site172]	11.7 ± 1.1
TTTATGTAATATACATGTACAGAATATAAAATATAT [XGTACX_site6906]	11 ± 0.54
TTATAATTGTAAGGTAGTACATATAAATCAAATAAT [XGTACX_site7190]	11.5 ± 0.94
TATATTTATAGGTACACACACACATATAAATAAATA [CACACA_site6345]	11.3 ± 0.98
GTGTAATATATTTTTCGTACATATTATATATATATA [XGTACX_site1675]	11 ± 0.69

Sequence	gcPBM binding intensity (ln)
TTTTATACATAAATGTGTACGTATATATAATGAATT [XGTACX_site2762]	11.7 ± 1
AAAAATTCATTTTTATGTACGTACAAATTCTTCGTT [XGTACX_site2471]	11.8 ± 0.87
ATAATGACTAAATTTAAACACACAAGGGGAGTTTAC [CACACA_site8209]	9.725 ± 0.007
ATATATATGTGTAAAAGTACATATATTTTGAAATAT [XGTACX_site4024]	11.2 ± 0.79
TTTTGTTACGGCAAGGAAGTTAAGCATAAATGAATG [GTGCAC_negctrl_site173]	10.1 ± 0.16
ATGACGTAGTGGTGTACACACATGGTACCTTTATTC [CACACA_site1547]	11.6 ± 0.84
GATATAAGGGTATGAAGTACATAAATATTTTATGCT [XGTACX_site1886]	11.3 ± 0.88
AATAAATAAATAAATAAAACAAAGGGATTACATACA [TGCATGCA_negctrl_site513]	9.84 ± 0.11
TTTATATGTATTAAGTGTACACATATAATGTGTTTG [XGTACX_site6629]	11.5 ± 0.86
AAAGGTGTATATAATACACACGTGTGATTAAAATTG [CACACA_site8104]	10.13 ± 0.064
AGTATGTAAATGTGCCATATATATATTAAATACATA [CACACA_negctrl_site14]	10.1 ± 0.23
TATTATATATAATATTGTACATTAAAATATTAAAGA [XGTACX_site3698]	10.9 ± 0.67
TTACACATATTATATATATATAAAAAAAAAAAATAT [CACACA_negctrl_site1684]	9.82 ± 0.29
ATATATATAATTTGTACACACAAATATGCATATATA [CACACA_site3432]	11.3 ± 0.98
TTTTTTTAATAAAAGTGTACCAAATTATATACACAT [XGTACX_site6811]	11.1 ± 0.64
TATGTGTGCAAAAACTGTACACATTAAAGGTATATA [XGTACX_site7627]	11.7 ± 1.1
TATACAAAATATTTTACACACACATATATATACATA [CACACA_site2616]	10.01 ± 0.057
AAAAAAAAAAGACACACACACACACGGAGATATATA [CACACA_site6216]	10.1 ± 0.22
TTTTTTGAAAATAAAAGTACAAATTTTATATTTAAA [XGTACX_site2758]	11 ± 0.88
TATATATATATTATATGTACACAAGGAAATATGCAT [XGTACX_site5637]	11.5 ± 0.75
CCTTTATAAAAAAGTAGTACACAATGAATTTATAAT [XGTACX_site5523]	11.8 ± 1
TACACCCACCCACATACACACACATACACATATATA [CACACA_site8503]	10.3 ± 0.35

Sequence	gcPBM binding intensity (ln)
CAACACTTATTGAAACGTACGCATATAGTTTCTTTT [XGTACX_site8960]	11 ± 0.55
TTATAATTTTTCTATTGTACATTTAATAATATATAT [XGTACX_site7326]	10.9 ± 0.47
TTTAAACCTTAATATTGTACGCAAAAAAAAAAAGAA [XGTACX_site3757]	11.6 ± 1
TTAGTTTATTGGTACTGTACTTTTTTTTTCTCCATT [XGTACX_site8618]	11.9 ± 0.91
AGAATTAAAATAATACGTACACACATGTATAATACA [XGTACX_site1878]	11.5 ± 0.82
TGAAATTTATAATAGTGTACAAAGAAAAAAAAAAAA [XGTACX_site4965]	11 ± 0.78
AGAAAAATTATTTTGCGTACATATTTACAATAAAAA [XGTACX_site2144]	11.5 ± 0.75
CTATTAATGTACTCTACACACATATAAGAGGACATT [CACACA_site471]	11.6 ± 0.86
TGTTGTATTTTTACAACACACATTTAATCCATTTAA [CACACA_site1507]	10 ± 0.27
AAAAAAAAATTAAAAACACACATATATATATATATA [CACACA_site1580]	9.9 ± 0.67
TCACATATATATTAATGTACATATATTTTTTATGTA [XGTACX_site5125]	11.2 ± 0.54
TATATTTATTTATTCTGTACTGAAGACAGTTATGTA [XGTACX_site8857]	10.8 ± 0.58
ATATAGAACACCTGTGCATGCAAGTGCTAAAAAATT [TGCATGCA_site213]	10.2 ± 0.2
TCATTCTTGTGTTTATGTACACATATTTATATTGTA [XGTACX_site710]	11.4 ± 0.88
ACTACTCCATTAAGTAGTACACAAAAAAAAAAAATA [XGTACX_site7031]	11.8 ± 1.1
TATATATATTTTTGAAGTACTTATTACACTAGCATT [XGTACX_site8965]	11.2 ± 0.61
AAAAATATATAATAAAGTACACATAAATGAATAAAT [XGTACX_site329]	11.5 ± 0.81
AAAAATATATTATATGTACACACAAAATTAAGGGAT [CACACA_site8384]	11.5 ± 0.83
TAAAAAAAAACATATACACACAAAAACGTACACATA [CACACA_site1354]	11.8 ± 1.1
GTGTGTGTATATATTTGTACATATATTTAAACATAT [XGTACX_site1074]	11.4 ± 0.71
ATAATTATAAAATAAACACACATATATATTTATATG [CACACA_site440]	9.98 ± 0.16
ACATAAGAACATATTTGTACGTATATAAATTAAATA [XGTACX_site6127]	11.4 ± 0.79

Sequence	gcPBM binding intensity (ln)
TAAAGTTATGCAATAACACACATATACAATACATAT [CACACA_site6698]	9.98 ± 0.057
TTATTTTCAAAATGTTGTACACACAAAAAAAAAAAA [XGTACX_site3151]	11.4 ± 0.93
AAAACATATTTTAAAAGTACTTGAAAAAAAATTTTC [XGTACX_site3940]	11 ± 0.56
ATCATGAAATATATTTGTACACATAATAATATAATA [XGTACX_site8798]	11.4 ± 0.89
TTTTATTTACACAGTGGTACTATTAAAAATTAATGA [XGTACX_site6737]	11 ± 0.7
ATATAATATTTATATGTACACACCTTAATCCTTAAA [CACACA_site3555]	11.3 ± 0.81
TATTTTTTTAAAATAGGTACACAATCAAACATTTAT [XGTACX_site8785]	11.4 ± 0.97
TTCATTCAAATCCAAGCATGCTTTATTAAAAAATTA [TGCATGCA_site567]	9.84 ± 0.26
AACACGCACAGACACACACACAAAAATGATTAAAAA [CACACA_site7195]	10.6 ± 0.67
TACAAATTAATATGTACACACAAATATAAATATGTA [CACACA_site7016]	11.5 ± 0.98
GAATAATATGGACATACACACATATACATACATATA [CACACA_site2114]	10.9 ± 0.51
AAAAATAGTATAAGTAGTACAACTGAAAAGTTATGT [XGTACX_site7488]	11.6 ± 0.86
TAAATAATATAATTATGTACGTATTTCTTTATTTTA [XGTACX_site8410]	11.4 ± 0.83
ATGAATTAACCTAATCGTACAATAAATATTATTATA [XGTACX_site596]	11 ± 0.81
AATATAAATAAAAAATTGATTTCTTTAAAAAGGTAT [CACACA_negctrl_site1038]	9.67 ± 0.18
TGAATAAATAAGATACGTACACACATATACAAAATA [XGTACX_site7758]	11.5 ± 0.83
ATTTTTATTAAAATATGTACGTATTTTACTCATACA [XGTACX_site5330]	11.6 ± 0.8
ATTTTAGAATTTAATACACACAAAAAAAAAAAATTA [CACACA_site3704]	10 ± 0.33
AGTAATAATCGGCATGCATGTCAGTGGTAGTATATA [TGCATGCA_site312]	10.3 ± 0.41
GTATATTAATAAACATGTACACAATTTATTTATATT [XGTACX_site1012]	11.5 ± 0.98
AAATGAAATAAATGTAGTACACATATACAATATATA [XGTACX_site6951]	11.7 ± 1.1
TATATATATATATATAGTACATATTAATTAATTTAT [XGTACX_site8198]	10.8 ± 0.63
